# Test results taken from PubChem BioAssay (NCI).
# About 79,000 compounds went through this panel and 15% of them were active in at least one assay; those are over-represented in the sample as a whole. Unmarked numbers belong to inactive results. Active and inactive are the calls of the source. Rule as the data show it: active = growth inhibition above about 70%; inactive = the rest.
# Assays:
# [1] = NCI Yeast Anticancer Drug Screen. Data for the rad50 strain (AID 155);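 also: 0% = growth of vehicle-only cultures of the same strain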; conditions: S. cerevisiae rad50 strain growth inhibition, hits give high values
# Summary of the method: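 Compounds were tested on a yeast strain with an engineered DNA damage repair alteration; the reported value is growth inhibition normalised to vehicle treatment.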
# [2] = NCI Yeast Anticancer Drug Screen. Data for the mec2-1 strain (AID 157); conditions: S. cerevisiae mec2-1 strain, hits give high values
# Summary of the method: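 Vehicle-treated cultures served as reference for growth inhibition of compound-exposed mec2-1 yeast.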
# [3] = NCI Yeast Anticancer Drug Screen. Data for the sgs1 mgt1 strain (AID 161);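 also: 0% = growth of cultures given vehicle only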; conditions: S. cerevisiae sgs1 mgt1 strain, hits give high values
# Summary of the method: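 Test agents were incubated with a DNA-repair-mutant yeast strain. Growth was then read and compared against vehicle-treated controls.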
# [4] = NCI Yeast Anticancer Drug Screen. Data for the cln2 rad14 strain (AID 165);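 also: 0% = growth equal to vehicle treated cultures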; conditions: S. cerevisiae cln2 rad14 strain, hits give high values
# Summary of the method: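 Each compound was tested on cln2 rad14 yeast. Inhibition of growth was calculated against vehicle-exposed controls.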
# [5] = NCI Yeast Anticancer Drug Screen. Data for the bub3 strain (AID 167); conditions: S. cerevisiae bub3 mutant strain, hits give high values
# Summary of the method: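 Growth of a checkpoint-deficient yeast mutant is measured after compound exposure. Values represent inhibition relative to vehicle.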
# [6] = NCI Yeast Anticancer Drug Screen. Data for the mlh1 rad18 strain (AID 175); conditions: S. cerevisiae mlh1 rad18 strain growth inhibition, hits give high values
# Summary of the method: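 Vehicle-treated cultures served as the reference for growth inhibition in a yeast strain carrying DNA damage repair alterations exposed to each compound.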
# [7] = at 5.0 µM (retest, dose inferred, filed as 0.5)
# [8] = at 50.0 µM (retest, dose inferred, filed as 5.0)
SMILES,"growth inhibition [1, 7]","growth inhibition [1, 8]",growth inhibition ([1]; at 50.0 µM),"growth inhibition [2, 7]","growth inhibition [2, 8]",growth inhibition ([2]; at 50.0 µM),"growth inhibition [3, 7]","growth inhibition [3, 8]",growth inhibition ([3]; at 50.0 µM),"growth inhibition [4, 7]","growth inhibition [4, 8]",growth inhibition ([4]; at 50.0 µM),"growth inhibition [5, 7]","growth inhibition [5, 8]",growth inhibition ([5]; at 50.0 µM),"growth inhibition [6, 7]","growth inhibition [6, 8]",growth inhibition ([6]; at 50.0 µM)
COc1c[c]([Hg][O]C(C)=O)c(OC)c(NC(=O)CC(C)=O)[c]1[Hg][O]C(C)=O,97% (active),95% (active),89.7% (active),99% (active),96% (active),92.5% (active),100% (active),93% (active),92.5% (active),43%,96% (active),90% (active),99% (active),96% (active),90.8% (active),,,
NC(=O)c1cc([N+](=O)[O-])c(Cl)c([N+](=O)[O-])c1,50%,89% (active),88.2% (active),62%,84% (active),86.3% (active),38%,98% (active),89% (active),36%,97% (active),56.5%,,,,,,
S=c1sc(-c2ccccc2)c[se]1,-1%,42%,67%,2%,28%,21.6%,-2%,34%,46.4%,-1%,13%,88.5% (active),-1%,17%,35.1%,-5%,41%,32.9%
COC1=C(Cl)C(=O)c2ccccc2C1=O,8%,98% (active),99.2% (active),15%,99% (active),99.5% (active),6%,99% (active),99.6% (active),-2%,98% (active),99.1% (active),30%,98% (active),99.2% (active),,,
[Pt].c1ccc([PH+](c2ccccc2)c2ccccc2)cc1.c1ccc([PH+](c2ccccc2)c2ccccc2)cc1.c1ccc([PH+](c2ccccc2)c2ccccc2)cc1.c1ccc([PH+](c2ccccc2)c2ccccc2)cc1,31%,62%,68.5%,27%,61%,42.7%,40%,82% (active),62.3%,49%,55%,64%,42%,54%,62.5%,27%,86% (active),41.5%
N#C[S-].[Ce+3].c1cnc2c(c1)ccc1cccnc12.c1cnc2c(c1)ccc1cccnc12.c1cnc2c(c1)ccc1cccnc12,96% (active),99% (active),92% (active),99% (active),100% (active),94.8% (active),100% (active),100% (active),91% (active),94% (active),98% (active),93.5% (active),99% (active),99% (active),93% (active),97% (active),99% (active),92.8% (active)
O=P(Oc1ccccc1)(Oc1ccccc1)Oc1ccccc1Cl,5%,0%,29.4%,3%,-8%,0.05%,-4%,4%,13.6%,0%,-14%,-6.1%,2%,28%,66.5%,-13%,-3%,51.6%
CC(=O)[C-](Cl)C(C)=O.CC(=O)[C-](Cl)C(C)=O.CC(=O)[C-](Cl)C(C)=O.[Ru+3],16%,98% (active),34.6%,15%,99% (active),84.8% (active),16%,99% (active),53.8%,8%,99% (active),-1.7%,-1%,99% (active),-17.4%,6%,99% (active),76.8% (active)
CC(=O)OCC1(N2CCCC2)CCCCC1,-3%,2%,5.05%,2%,-3%,5.35%,-3%,16%,43.4%,-5%,-17%,0.45%,-10%,-10%,23.6%,-16%,-6%,-16.6%
N#CSCC(=O)O (tested in a mixture with another compound),2%,-6%,0.5%,2%,4%,7.4%,3%,5%,5.85%,-4%,3%,25.1%,-3%,-3%,6.3%,0%,-6%,-7.75%
